The source of these data is PubChem BioAssay (EPA / NIEHS).

Results filed as inconclusive are left out. Active and inactive are the calls of the source. Rule for the calls: active = hit-call score of the fitted dose curve at least 0.9, where 1 is the maximum; inconclusive = response in the unintended direction; inactive = score below 0.9.

Read-out in this assay: HMG-CoA synthase (HMGCS2), HMGCS2 (gene 3158)
The assay can be described thus: CLD_HMGCS2_48hr: CellzDirect (CLD) Gene Expression Assay for HMG-CoA synthase (HMGCS2) at 48 hours (AID 2283711). Here is the method: CLD_48hr is a cell-based, multiplexed-readout assay that uses hepatocyte, a human liver primary cell, with measurements taken at 48 hours after chemical dosing in a 96-well plate.CLD_HMGCS2_48hr is one of 16 assay component(s) measured or calculated from the CLD_48hr assay. It is designed to make measurements of mRNA induction, a form of inducible reporter, as detected with chemiluminescence signals by Quantitative Nuclease Protection Assay (qNPA) technology.Data from the assay component CLD_HMGCS2_48hr was analyzed at the endpoint, CLD_HMGCS2_48hr, in the positive analysis fitting direction relative to DMSO as the negative control and baseline of activity. Using a type of inducible reporter, gain-of-signal activity can be used to understand changes in the reporter gene as they relate to the gene HMGCS2. Furthermore, this assay endpoint can be referred to as a primary readout. To generalize the intended target to other relatable targets, this assay endpoint is annotated to the lyase intended target family, where subfamily is HMG-CoA synthase.
Human hepatocyte cultures were treated daily for two consecutive days with fresh dosing solutions containing appropriate concentrations of the 320 ToxCast chemicals (chemical identities were blinded to CellzDirect and other ToxCast collaborators), vehicle control (0.2% DMSO), and positive control inducers as summarized in Table 1. Due to the large number of treatment groups and chemicals examined, the ToxCast chemicals were divided into two groups (spanning two independent cultures of hepatocytes from separate donor preparations (Hu778: ToxCast plates 1 and 2; Hu776: ToxCast plates 3 and 4). Each preparation of human hepatocyte cultures was treated with respective vehicle control, medium only control, set of six positive controls/reference chemicals for the five hepatic receptor pathways, and a subset of eight of the ToxCast chemicals (indoxacarb, pyrithiobac-sodium, norflurazon, cyhalofop-butyl, methomyl, thiram, acetochlor, and propiconazole). These replicate data, coupled with internal replicates designed within the blinded ToxCast chemical library, provided additional data to evaluate interindividual differences between hepatocyte preparations and their potential impact on chemical profiles.Cell morphology and integrity were evaluated using phase-contrast microscopy as an indicator of hepatocyte cell health (Tyson & Green, 1987). Cultures for each treatment group (i.e., media, vehicle [0.2% DMSO], positive control inducers [multiple concentrations], and the ToxCast chemicals [multiple concentrations]) were observed and cell morphology was assessed relative to vehicle control cultures at each harvest time point (0, 6, 24, or 48 h). […] Images were evaluated at the conclusion of the study to assess changes in cell integrity and account for the effects of chemical exposure on uncharacteristic changes in concentration-dependent gene expression profiles. The results from these determinations of apparent cytotoxicity were annotated (yes/no) alongside the corresponding qNPA data for reference.At the conclusion of each treatment period, hepatocyte cultures (96-well) were washed with 1 volume of HBSS, lysed by addition of 25 ul ArrayPlate lysis buffer (HTG, Tucson, AZ), and 70 ul/well of Denaturation Oil, denatured by incubation at 95C for 10 min, and frozen at approximately -70C until analysis by nuclease protection assay (qNPA) (Roberts et al., 2007). For qNPA analysis, cell lysates were thawed at 50C for approximately 30 min, qNPA probes were added, and samples were incubated at 95C for 10 min to begin the detection process by denaturing the target RNA, dissociating the duplexes and secondary structure hybridization. At the conclusion of the hybridization period, S1 nuclease reagent was added to each sample to digest all nonprotected nucleotides at 50C for 60-90 min. […]
In the case of `CCCOC(=O)NCCCN(C)C`, the compound was classed as inactive. Same read-out and setting: next, `Oc1ccc(C(c2ccc(O)cc2)C(Cl)(Cl)Cl)cc1`: “inactive”; `c1ccc(Nc2ccccc2)cc1`: “inactive”. Same read-out and setting: the same measure for `CCCCC(CC)COC(=O)c1ccccc1C(=O)O` (centres undefined): “inactive”; for `O=C(O)C1(C(=O)Nc2ccc(Cl)cc2Cl)CC1`: “inactive”. Take `CCCOC(=O)c1ccc(C(=O)OCCC)nc1`: the AC50 is 269 nM (active). For `CC(C)(C)[C@@H](O)[C@@H](Cc1ccc(Cl)cc1)n1cncn1`, the compound was classed as inactive. Consider `CSC(=O)c1cccc2nnsc12`, for which the outcome was inactive. For the compound `COC(=O)c1ccccc1C(=O)O`, the compound was called inactive. Still for that read-out and setting: next, `CCCCCCC(C)OC(=O)COc1nc(F)c(Cl)c(N)c1Cl` (centres undefined): “inactive”; `CCC(C)OC(=O)N1CCCCC1CCO` (centres undefined): “inactive”. For the compound `CCC(O)=C1C(=O)CC(C(=O)O)CC1=O` (centres undefined), the outcome was inactive.

On to `CCCN(CCC)C(=O)SCC`, for which the outcome was inactive. With `C#CCOC(=O)[C@@H](C)Oc1ccc(Oc2ncc(Cl)cc2F)cc1`, the result was inactive. As to `CCOC(=O)[C@H](C)Oc1ccc(Oc2nc3ccc(Cl)cc3o2)cc1`, the outcome was inactive. The same measure, in the same setting: the same measure for `CCCCOC(=O)[C@@H](C)Oc1ccc(Oc2ccc(C(F)(F)F)cn2)cc1`: “inactive”. Consider `CCOC(=O)C(C)Oc1ccc(Oc2cnc3cc(Cl)ccc3n2)cc1` (centres undefined), for which the AC50 was 6860 nM (active).

In the case of `c1ccc2[nH]c(-c3cscn3)nc2c1`, the compound was classed as inactive. On to `COc1nc(C)nc(NC(=O)NS(=O)(=O)c2ccccc2OCCCl)n1`, for which the compound was classed as inactive. In the case of `COc1c(Cl)ccc(Cl)c1C(=O)O`, the half-maximal activity concentration (AC50) is 7.07 nM (active).

For `COC(=O)c1ccccc1S(=O)(=O)NC(=O)Nc1nc(OC(F)F)cc(OC(F)F)n1`, the outcome was inactive. Still for that read-out and setting: the same measure for `CCOC(=O)C(C)Oc1ccc(Oc2nc3ccc(Cl)cc3o2)cc1` (centres undefined): “inactive”; for `COC(=O)c1c(Cl)nn(C)c1S(=O)(=O)NC(=O)Nc1nc(OC)cc(OC)n1`: “inactive”. As for `CCSC(=O)N(CC(C)C)CC(C)C`, the result was inactive. As for `CCCCOC(=O)C(C)Oc1ccc(Oc2ccc(C(F)(F)F)cn2)cc1` (centres undefined), the AC50 is 263 nM (active). For `COC(=O)c1cccc(C)c1S(=O)(=O)NC(=O)Nc1nc(OCC(F)(F)F)nc(N(C)C)n1`, the result was inactive. Still for that read-out and setting: next, `CCCCOCCOCCOCc1cc2c(cc1CCC)OCO2`: “inactive”; `Cc1nn(C)c(Oc2ccccc2)c1C=NOCc1ccc(C(=O)OC(C)(C)C)cc1`: “inactive”. For the compound `OB(O)O`, the outcome was inactive.

Broadly, the AC50 is the concentration at which the activity in the assay is half-maximal.
